GAA glycogen: inhibitors or activators of human alpha-glucosidase glycogen cleavage; P10253; recombinant GAA, glycogen substrate, Amplex Red glucose oxidase fluorescence; 300,000 compounds, 0.38% hits; Potency, µM (top dose mostly 76.4 µM), without a hit: at the highest dose activity change, negative = inhibition, hits mostly inhibitors; AID 2100;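 further: potency means the concentration at half of the fitted maximal effect; 0% = full enzyme reaction and -100% = no-enzyme basal signal; the screen sought inhibitors and activators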
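Recombinant human alpha-glucosidase (4 nM final) hydrolysed bovine liver glycogen (30 ug) for 40 min at 37 C in pH 5.0 citrate/phosphate with 0.01% Tween-20. Released glucose detected by glucose oxidase/Amplex Red, Ex 573/Em 610 nm. Compounds up to 77 uM; AC50 from Hill fits.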
GAA inhib: blocks human lysosomal alpha-glucosidase. P10253. purified human GAA, 4-MU-alpha-glucoside fluorescence. Potency, µM (titrated, usually from 76.9 µM), for inactives: at the top dose activity change, negative = inhibition, most hits filed as inhibitors. 200,000 compounds, 0.005% hits. AID 1466;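 further: potency means the concentration at half of the fitted maximal effect; plate controls were uninhibited enzyme wells for no effect and no-enzyme background for full effect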
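Activity normalized between no-enzyme (basal) and enzyme-only wells. Conditions: 4 nM human enzyme, 400 uM fluorogenic substrate, citrate/phosphate pH 5.0 with Tween-20, 20 min room temperature, compounds up to 77 uM.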
Coupling enz: counter-screen for Giardia aldolase inhibitors: coupling enzyme system | coupling enzyme system counterscreen, AmpLite Red fluorescence | activity change, negative = inhibition, % at 58.2 µM, hits read low | 290,000 compounds, 0.67% hits | AID 2472; in the data active means activity change below about -30%
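First, compound is pin-transferred into glyceraldehyde-3-phosphate coupling-enzyme reagent at 57.5 uM final and held 10 min at RT. Next, substrate, coupling system and AmpLite Red are added. After 20 min RT, fluorescence (525/598 nm) is read.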
B2AR arrestin: beta2AR (human) beta-arrestin recruitment activity; P07550; beta-arrestin recruitment to beta2AR, cell-based reporter; Potency, µM (titrated, usually from 46.1 µM), inactives show top-dose activation, most hits filed as activators; 330,000 compounds, 0.02% hits; AID 492947;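 further: potency means the concentration at half of the fitted maximal effect; 0% = DMSO controls and full agonism = EC100 isoproterenol or metaproterenol; nearly all actives have a fitted effect of over 65% in size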
Target sequence (P07550 whole entry, looked up): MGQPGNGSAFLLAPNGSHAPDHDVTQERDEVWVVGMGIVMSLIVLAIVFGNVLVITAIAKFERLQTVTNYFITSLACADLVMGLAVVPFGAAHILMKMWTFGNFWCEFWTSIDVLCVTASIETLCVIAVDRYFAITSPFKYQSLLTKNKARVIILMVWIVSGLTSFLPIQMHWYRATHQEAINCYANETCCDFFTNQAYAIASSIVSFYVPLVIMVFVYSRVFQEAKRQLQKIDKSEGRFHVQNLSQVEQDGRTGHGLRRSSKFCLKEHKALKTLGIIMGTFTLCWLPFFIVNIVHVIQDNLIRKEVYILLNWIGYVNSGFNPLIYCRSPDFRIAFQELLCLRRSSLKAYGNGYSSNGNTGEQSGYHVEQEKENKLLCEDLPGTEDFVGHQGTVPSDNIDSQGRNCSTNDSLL
aGlu spleen mod: inhibits or activates alpha-glucosidase in human spleen homogenate; P10253; human spleen homogenate, 4-MU-alpha-glucoside fluorescence; Potency, µM (series often up to 79.9 µM), inactives show top-dose activity change, negative = inhibition, hits mostly inhibitors; 240,000 compounds, 0.006% hits;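 further: potency means the concentration at half of the fitted maximal effect; 0% = enzyme with vehicle and -100% = no enzyme basal signal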
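Compounds were titrated against alpha-glucosidase in spleen homogenate at pH 5.0, with 1 mM 4-methylumbelliferyl substrate for 40 min at 37 C. Reactions were quenched with pH 10 NaOH/glycine and fluorescence measured.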
Starred values were filed as active, the others as inactive; u = inconclusive; x = not tested or not shown; ! = a repeat was not active; [ ] = remark or other dose. Most compounds without a hit are left out; they make up all but 0.85% or so of the library. Unless noted, the call rests on the fitted dose curve; in most records, active means well fitted curve in the direction sought with a large enough effect; inconclusive means small, poorly fitted or top-dose-only effect, or another doubt; inactive means no such curve, though single readings can be large; an effect the other way counts as inactive or inconclusive. Unless noted, on the % scale 0 is the no-effect control and ±100 the full control effect.

SMILES | GAA glycogen | GAA inhib | Coupling enz | B2AR arrestin | aGlu spleen mod
CCN(CC)C(=O)CSc1nnc2sc3ccccc3n12 | 9% | -4% | 0 | 3% | -12%
O=S(=O)(c1ccccc1)N(F)S(=O)(=O)c1ccccc1 | x | x | x | 0% | x
CC(=O)Nc1nc(C)c(-c2csc(Nc3ccc(O)cc3)n2)s1 | 25µM* | 0% | -8 | 0% | 2%
O=C(Nc1ncc([N+](=O)[O-])s1)c1ccc2c(c1)OCO2 | -20% | x | -32* | -1% | x
N#Cc1nc(-c2cccc3ccccc23)oc1NCC#CCOC(=O)c1cccs1 | x | x | x | 0% | x
Cc1ccc(Nc2nc(-c3c(C)nc4ccccn34)cs2)cc1 | 28µM* | -7% | 0 | 0% | 6%
C/C(=C\C(=O)OCCCCCCCCC(=O)O)C[C@@H]1OCC(C[C@H]2O[C@H]2[C@@H](C)[C@H](C)O)[C@@H](O)[C@H]1O (some centres not stated) | x | x | 4 | x | 10%
Cc1cc(Nc2ccccc2)n(CCO)n1 | 28µM* | -8% | 0 | 0% | 4%
COc1ccc(C2c3[nH]c4ccccc4c3CC3C(=O)N(CCc4ccc(OC)c(OC)c4)CC(=O)N32)cc1 (configuration not stated) | x | x | 0 | x | 3%
Fc1ccccc1NC(=S)Nc1cccc2cnccc12 | 5% | -1% | -32* | 0% | -4%
NNc1nncc2ccccc12 | x | x | -59*! | x | -4%
CCOc1ccccc1NC(=O)CCS(=O)(=O)c1cccs1 | 0% | x | 1 | 0% | x
CN(c1ccccc1)c1ccc(/C=N/NC(=O)CC#N)cc1 | -4% | 4% | -6 | 1.3µM* | -4%
CC1(C)Cc2c(C#N)c(NC3CCCCC3)nc(-c3ccco3)c2CO1 | 1% | u | -30* | 0% | 3%
C(=N\Nc1nc2ccccc2[nH]1)/c1ccc2c(c1)OCO2 | 16µM* | -7% | -1 | 0% | x
Cc1ccc(C)c(S(=O)(=O)N2CCN(C(=O)[C@H](C)N3C(=O)C4CC=CCC4C3=O)CC2)c1 (some centres not stated) | x | x | x | 0% | x
CC(=O)OC[C@@H]1O[C@H](CCO/N=C(\C)CCN2CCc3nc(-c4ccccc4)c(-c4ccccc4)cc3C2)C=C[C@@H]1OC(C)=O | x | x | 1 | x | 4%[17.4 µM]
O=C(O)c1cc(O)c2c(c1)[C@H]([C@H]1c3cc(C(=O)O)cc(O)c3C(=O)c3c(O[C@@H]4OC(CO)C(O)C(O)C4O)cccc31)c1cccc(O[C@@H]3OC(CO)C(O)C(O)C3O)c1C2=O (some centres not stated) | x | x | -39* | x | 1%
COc1cc(C(C)=O)ccc1Oc1ccc(S(=O)(=O)N2CCOCC2)cn1 | x | x | x | 1% | x
CC1CCN(C2=C(NS(=O)(=O)c3ccc(Cl)cc3)C(=O)c3ccccc3C2=O)CC1 | 2% | 0% | -34* | 0% | 11%
COc1cccc([C@@H]2Oc3ccc(OC)cc3C(=O)[C@H]2OC(=O)N[C@H]2CCCc3ccccc32)c1 | x | x | 2 | x | 6%
Cc1cc(=O)oc2cc(OCC(=O)NC(Cc3c[nH]c4ccc(O)cc34)C(=O)O)c(Cl)cc12 (configuration not stated) | 7.9µM* | x | -6 | -1% | x
Cc1ccc2oc(=O)c(/C=C(\O)c3ccco3)nc2c1 | u | x | -2 | 0% | 3%
Cc1cc(N=Cc2c(O)n(-c3cccc(C(F)(F)F)c3)c(=O)c3ccccc23)no1 | -6% | 0% | 3 | 0% | 1%
CC(=O)Nc1ccc(S(=O)(=O)NC2=C(N3CCN(Cc4ccccc4)CC3)C(=O)c3ccccc3C2=O)cc1 | u | -7% | -44* | 0% | 0%
SMILES | GAA glycogen | GAA inhib | Coupling enz | B2AR arrestin | aGlu spleen mod
CC(C)C[C@@H](C(=O)N[C@@H](Cc1c[nH]c2ccccc12)C(N)=O)N1C[C@]2(CCCN2C(=O)[C@H](Cc2ccccc2)NC(=O)[C@H](Cc2ccccc2)NC(=O)[C@H](CCC(N)=O)NC(=O)[C@H](CCC(N)=O)NC(=O)[C@@H]2CCCN2C(=O)[C@H](CCCCN)NC(=O)[C@@H]2CCCN2C(=O)[C@@H](N)CCCNC(=N)N)CC1=O | x | x | 0 | x | 0%
O=c1[nH]ncc(N/N=C\c2ccc(O)cc2O)c1Cl | 2.5µM* | -10% | -2 | 0% | -11%
S=C(NCCNC(=S)Nc1ccccc1)Nc1ccccc1 | -4%[76.3 µM] | x | 0 | 1% | x
C(=N\Nc1ccccn1)/c1c[nH]c2ccccc12 | 35µM* | x | 0 | 4% | 0%
NC(C(=O)O)C(CC(=O)O)c1ccc(Cl)cc1 (configuration not stated) | x | x | x | x | 0%
S=C(Nc1ccccc1)Nc1ccc2cn[nH]c2c1 | u | x | -39* | -1% | 1%
CC(=O)Oc1ccc(C(=O)[C@H]2[C@H]3C(=O)N(c4ccccc4)C(=O)[C@H]3[C@@H]3C=CC=NN32)cc1 | -13% | 4% | -41* | 0% | 1%
